# APEX1 inh = blocks human APE1 abasic DNA cleavage. P27695. recombinant APE1, TAMRA/BHQ-2 abasic DNA cleavage fluorescence. Potency, µM (highest dose often 65.8 µM), for the others: at the top dose activity change, negative = inhibition, actives largely listed as inhibitors. 0.35% of 350,000 active;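 note: potency is the fitted concentration of half-maximal effect; plate controls were vehicle for no effect and reference inhibitor for full effect; nearly all actives have a fitted effect of over 55% in size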
# Target sequence (P27695 whole entry, looked up): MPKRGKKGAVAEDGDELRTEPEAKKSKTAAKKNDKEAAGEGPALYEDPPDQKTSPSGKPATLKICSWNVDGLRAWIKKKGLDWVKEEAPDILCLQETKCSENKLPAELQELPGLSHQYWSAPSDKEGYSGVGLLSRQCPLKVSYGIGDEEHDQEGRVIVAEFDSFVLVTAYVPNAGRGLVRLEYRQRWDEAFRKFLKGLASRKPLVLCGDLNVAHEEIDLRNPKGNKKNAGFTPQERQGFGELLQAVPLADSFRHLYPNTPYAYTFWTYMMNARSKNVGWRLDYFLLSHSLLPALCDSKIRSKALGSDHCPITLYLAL
#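 Compound pre-exposure to 0.75 nM APE1, 15 min at ambient temperature. Reaction initiated with 50 nM TAMRA/BHQ-2 THF substrate, read immediately in kinetic mode, 525 nm excitation, 598 nm emission.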
# Pol kappa inh-1 = blocks human DNA polymerase kappa activity | AID 588579 | Potency, µM (highest dose often 107 µM), without a hit: at the top dose activity, negative = inhibition, usual class: inhibitors | purified Pol kappa, fluorescent DNA synthesis assay, 10 min | 0.53% of 400,000 active | Q9UBT6; note: potency is the fitted concentration of half-maximal effect; % is set by controls: 0 for no effect and ±100 for the full control effect
#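 Inhibition of 10 nM Pol kappa is measured by a fluorescent read-out at 0 and 10 min following addition of 50 nM substrate (final), with a 15-min room-temperature compound preincubation.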
# Pol eta inh-1 = DNA polymerase eta (human) inhibition. Q9Y253. recombinant Pol eta, fluorescent DNA replication assay. Potency, µM (top dose mostly 114 µM), without a hit: at the highest dose activity change, negative = inhibition, most hits filed as inhibitors. 1.2% of 390,000 active. AID 588591; note: potency is the fitted concentration of half-maximal effect; % is set by controls: 0 for no effect and ±100 for the full control effect
#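 Pol eta (10 nM) was preincubated with compounds for 15 min at room temperature, after which fluorescent replication substrate (50 nM final) was added to start the reaction. Fluorescence was read kinetically at 0 and 10 min.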
# L3MBTL1 inh = blocks human L3MBTL1 | Q9Y468 | AlphaScreen L3MBTL1–H3K9me1 peptide binding | Potency, µM (titrated, usually from 57.1 µM), for the others: at the highest dose activity, negative = inhibition, most hits filed as inhibitors | 0.66% of 230,000 active; note: potency is the fitted concentration of half-maximal effect; % is set by controls: 0 for no effect and ±100 for the full control effect; nearly all actives have a fitted effect of over 60% in size
#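 Displacement of a biotinylated histone H3(1-15) peptide monomethylated at Lys9 (75 nM) from L3MBTL1 (50 nM) was measured by AlphaScreen after a 30 min room-temperature compound incubation; cefsulodin titration served as intraplate control.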
# Pol iota inh = DNA polymerase iota (human) inhibition; 1% of 390,000 active; Potency, µM (series often up to 115 µM), without a hit: at the top dose activity, negative = inhibition, hits mostly inhibitors; Pol iota fluorescent replication assay, 10 min; note: potency is the fitted concentration of half-maximal effect
#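 Pol iota at 10 nM preincubated 15 min with compounds at room temperature; reaction started with fluorescent substrate, 50 nM final. Fluorescence read kinetically at 0 and 10 min; buffer-only wells as negative control.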
# Pol beta inh = blocks human DNA polymerase beta activity. P06746. Pol beta primer extension/strand displacement, fluorescence kinetic. Potency, µM (titrated, usually from 114 µM), for inactives: at the top dose activity change, negative = inhibition, most hits filed as inhibitors. 1.3% of 340,000 active; note: potency is the fitted concentration of half-maximal effect; % is set by controls: 0 for no effect and ±100 for the full control effect
#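 Curves were derived by four-parameter Hill fits of normalized qHTS data. The kinetic fluorescent primer-extension read was taken at 0 and 10 min after 50 nM substrate, following a 15 min room-temperature preincubation of 10 nM enzyme with compounds.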
# GALK confirm = confirmation of human galactokinase (GALK) inhibitors; shares compounds with Pol eta inh-1; purified GALK, Kinase-Glo ATP depletion luminescence; Potency, µM (titrated, usually from 115 µM), for the others: at the top dose activity, negative = inhibition, usual class: inhibitors; 70% of 150 active; AID 2015
# Target sequence (P51570 whole entry, looked up): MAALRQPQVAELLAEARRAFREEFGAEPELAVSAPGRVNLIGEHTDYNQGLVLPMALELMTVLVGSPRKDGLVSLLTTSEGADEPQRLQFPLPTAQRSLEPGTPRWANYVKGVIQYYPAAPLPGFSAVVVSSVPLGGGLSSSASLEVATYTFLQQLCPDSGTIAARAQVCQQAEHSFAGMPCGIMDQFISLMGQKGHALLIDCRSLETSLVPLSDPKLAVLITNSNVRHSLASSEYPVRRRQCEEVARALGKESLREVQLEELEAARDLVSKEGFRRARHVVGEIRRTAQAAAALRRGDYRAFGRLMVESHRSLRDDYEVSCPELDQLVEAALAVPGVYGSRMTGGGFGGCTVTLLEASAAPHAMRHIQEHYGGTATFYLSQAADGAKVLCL
# GALK redox cs = redox cycling activity in phenol red-HRP assay; shares compounds with Pol eta inh-1; AID 2035; Potency, µM (top dose mostly 115 µM), for the others: top-dose activity change, negative = H2O2 signal, hits mostly inhibitors; Phenol red-HRP H2O2 redox cycling, absorbance 600 nm; 40% of 150 active
# HEK293 viability = HEK-293 cytotoxicity, GALK inhibitor secondary; shares compounds with Pol eta inh-1; HEK-293 viability, ATP luminescence (CellTiter-Glo), 24/48 h; Potency, µM (top dose mostly 46.1 µM), for the others: top-dose activity change, negative = cytotoxicity, hits mostly inhibitors; 10% of 170 active; note: potency is the fitted concentration of half-maximal effect; % is set by controls: 0 for no effect and ±100 for the full control effect
# Pol kappa inh-2 = confirmation of human DNA polymerase kappa inhibitors | purified Pol-kappa, fluorescent strand-displacement substrate | shares compounds with Pol eta inh-1 | 76% of 920 active | Potency, µM, actives largely listed as inhibitors; note: potency is the fitted concentration of half-maximal effect
# Pol eta inh-2 = confirmation of human DNA polymerase eta inhibitors; shares compounds with Pol eta inh-1; Pol eta primer extension, TAMRA/BHQ fluorescence, 10 min; Potency, µM, hits mostly inhibitors; 64% of 2,600 active; note: potency is the fitted concentration of half-maximal effect
# * hit, by the source's call; ? = inconclusive; / = no result shown; [ ] = another dose, or the depositor's remark. Rows were chosen to be rich in hits. Some 2.5% of all compounds tested hit in one or more screens of this group. Calls come from the whole dose curve; as a rule, active = well fitted curve in the direction sought with a large enough effect; inconclusive = small, poorly fitted or top-dose-only effect, or another doubt; inactive = no such curve, though single readings can be large; an effect the other way counts as inactive or inconclusive.
SMILES,APEX1 inh,Pol kappa inh-1,Pol eta inh-1,L3MBTL1 inh,Pol iota inh,Pol beta inh,Pol eta inh-2,others
Cc1c(C(=O)O)cccc1-c1ccc(C=O)o1,-1%,?,5µM*,?,?,28µM*,85*,
CC(OC(=O)c1ccccc1OCC(=O)Nc1ccc(Br)cc1)C(=O)NC1CCCC1 (stereo not drawn),/,5%,/,/,-4%,/,/,
CC(=O)OCC1OC(C#Cc2ccc(Cl)cc2)C=CC1OC(C)=O (stereo not drawn),14%[12.4 µM],/,/,/,/,/,/,
CSc1nc2c(c(=O)[nH]1)C(c1cccs1)C1=C(CCCC1=O)N2 (stereo not drawn),-6%,?,16µM*,?,?,28µM*,?,
COc1ccc(-c2nn(CCC(=O)O)cc2/C=C2\SC(N)=NC2=O)cc1OC,-5%,?,10µM*,-5%,-21%,-1%,43*,
Cc1ccc2[nH]cc(C(O)c3c[nH]c4ccc(C)cc34)c2c1,/,0%,/,/,55%,/,/,
COc1ccccc1NC(=O)c1cc(S(=O)(=O)NCCC2=CCCCC2)ccc1F,/,-12%[60.1 µM],-21%,/,15%,0%,/,
Nc1ccc(C(=O)OCCc2ccccc2)cc1,2%,-5%,-1%,7%,1%,/,/,
Oc1cc(NCc2ccc(F)cc2)cc2cccnc12,61%,-6%,-14%,6%,77%,/,/,
Cc1noc(C)c1-c1ccc2ncnc(NCc3cc(F)cc(F)c3)c2c1,-1%,/,/,/,/,/,/,
Cc1cc(C)c(S(=O)(=O)N2CCN(CCN3C(=O)c4cccc5cccc(c45)C3=O)CC2)cc1[N+](=O)[O-],2%,/,/,1%,/,2%,/,
O=C(Cc1ccc(Br)cc1)N/N=C/c1ccc(-c2cccc(C(=O)O)c2)o1,-5%,?,22µM*,?,23%,?,30*,
Cc1ccc(-n2c(C)cc(/C=C3\SC(=O)NC3=O)c2C)cc1,39%,3%,-9%,/,?,?,/,
CC(=O)Nc1ccc(N2C(=O)c3cccc4c(O)ccc(c34)C2=O)cc1,?,?,32µM*,/,?,?,?,Pol kappa inh-2=30*
COc1ccc(NC(=O)N/C=C/c2ccco2)cc1,-5%,?,45µM*,?,?,25µM*,?,
Cc1ccc(C(=O)CSc2nnc(-c3ccccc3)n2-c2ccccc2)cc1,/,8%,-7%,/,27%,3%,/,
O=c1c(C(c2ccc(O)cc2)c2c(O)nc3n(c2=O)CCS3)c(O)nc2n1CCS2,1%,-40%,20µM*,3%,-26%,3%,?,
CCCCC[C@H](O)C/C=C1/C(=O)C=C[C@@H]1C/C=C\CCCC(=O)O,0%,-5%[19.4 µM],/,/,/,/,/,
N#C/C(=C\c1ccc(-c2ccc(C(=O)O)cc2)o1)c1nc2ccccc2[nH]1,?,?,28µM*,-9%,32µM*,?,34*,Pol kappa inh-2=13*
Cc1ccc(N2CC(C(=O)N3CCC(c4nc5ccccc5[nH]4)CC3)CC2=O)cc1C (stereo not drawn),-8%,-14%,0%,-4%,60%,/,/,
CSc1ccc(/C=C2/C(=N)N3N=C(CC(=O)N4CCCC4)SC3=NC2=O)cc1,17%,?,40µM*,/,79µM*,7%,?,
O=C1OC(C(=O)O)Cc2ccccc21 (stereo not drawn),0%,-8%,2%,3%,-10%,7%,/,GALK confirm=-5%;GALK redox cs=1%;HEK293 viability=3%
CC(=O)C1[C@H](N(C)C)CC2C3CC=C4CC(O)CC[C@]4(C)C3CC[C@@]21C (stereo partly drawn),7%,-14%,3%,/,-3%,27%,/,
CO/S(=N\S(=O)(=O)c1ccc(Cl)cc1)c1ccc([N+](=O)[O-])cc1 (stereo not drawn),/,-5%[60.1 µM],/,/,/,/,/,
CCCCN(CC)C(=O)Cn1c(=O)n(-c2ccc(OCC)cc2)c(=O)c2c3c(sc21)CCCC3,/,-19%,-6%,/,-1%,-26%,/,
SMILES,APEX1 inh,Pol kappa inh-1,Pol eta inh-1,L3MBTL1 inh,Pol iota inh,Pol beta inh,Pol eta inh-2,others
O=C(O)CCN1CCc2ccccc21,-5%,?,18µM*,?,?,?,?,
Cc1cc(OCCCSc2nc(-c3ccc(C(C)(C)C)cc3)nc3cc(=O)[nH]n23)ccc1Cl,/,?,79µM*,/,?,40µM*,?,
COc1ccc(C2=CC3=C(Br)C(=O)C(C)(OC(=O)c4cccs4)C(=O)C3=CO2)cc1 (stereo not drawn),15%,?,40µM*,/,?,/,?,
Cc1cccc(-n2nc(C)c3c(C(=O)O)cc(-c4cccs4)nc32)c1,-2%,-6%,-9%,15%,98%,-11%,/,
CC(=O)Oc1cc(C(=O)OCC(=O)NC23CC4CC(CC(C4)C2)C3)cc(OC(C)=O)c1OC(C)=O,/,18µM*,3.2µM*,/,?,/,9.5*,Pol kappa inh-2=8.4*
CC(=O)NNC(=O)CSc1nnc(-c2ccccc2)c(-c2ccccc2)n1,7%,?,14µM*,/,?,0%,7.6*,Pol kappa inh-2=19*
O=C(/C=C/c1ccccc1)NCc1cccnc1,19%,-11%,-2%,-3%,157%,-4%,/,
COc1cccc2cc(C(=O)C3=C(O)C(=O)N(CCN4CCOCC4)C3c3cccc(Cl)c3)oc12 (stereo not drawn),0%,-14%,28µM*,/,-21%,3%,17*,
COc1ccc(NC(C)=O)c([N+](=O)[O-])c1[N+](=O)[O-],/,-7%,1%,/,40%,/,/,
N=C1/C(=C\c2coc3ccc(O)cc3c2=O)C(=O)N=C2SC=CN12,2%,?,13µM*,?,?,4µM*,19*,

# Bioassay records deposited in PubChem by National Center for Advancing Translational Sciences (NCATS).
